This is a sample that favours compounds with a hit; in the whole collection about 18% have one here.
DT40 TDP1 no CPT: qHTS for Inhibitors of human tyrosyl-DNA phosphodiesterase 1 (TDP1): qHTS in cells in absence of CPT. 420,000 tested, 15% active. DT40 Tdp1-/- hTDP1 cells, no CPT, ATP luminescence, 48 h. Potency, µM (doses to about 46.2 µM), most hits filed as inhibitors. AID 686978, 2013; note: nearly all actives have a fitted effect of over 55% in size
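DT40 Tdp1-/-;hTDP1 cells, no CPT (DMSO vehicle only), 400 cells/well; compounds pin-transferred; ≥48 hr, 37 °C; CellTiter-Glo 30 min RT dark, luminescence read.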
Gal4-VP16 FLuc: Gal4-VP16 reporter inhibition counter-screen. Drosophila S2 Gal4-VP16 UAS-luciferase, luminescence, 20 h. Potency, µM (series often up to 53.6 µM), usual class: inhibitors. 310,000 tested, 3.5% active. AID 2546;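 note: Gal4-VP16 expression switched on by copper sulfate through the metallothionein promoter; nearly all actives have a fitted effect of over 50% in size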
DT40 TDP1 CPT: DT40-hTDP1 cell growth loss with CPT; Potency, µM (doses to about 46.2 µM), hits mostly inhibitors; chicken DT40 Tdp1-/-;hTDP1 cells + 20 nM CPT, ATP luminescence, 48 h; 420,000 tested, 12% active; AID 686979; note: nearly all actives have a fitted effect of over 55% in size
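Chicken DT40 Tdp1-/- cells complemented with human TDP1, 400 cells/well, exposed to compounds plus 20 nM camptothecin for at least 48 h at 37 C; viability read as ATP content by CellTiter-Glo luminescence.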
IL-1B inflam inh: blocks inflammasome-driven IL-1 beta release. THP-1 LPS/ATP IL-1B secretion, AlphaLISA, 16 h; hits give low values. activity change, % at 57.5 µM. 360,000 tested, 4.7% active; in the data active = activity change below about -50%; inconclusive = mostly about -30% to -49%
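Secreted IL-1B measured by AlphaLISA bead assay after 16 h compound exposure of THP-1 cells; compounds (final up to 57.5 uM) added 1 h before LPS (250 ng/mL) and ATP (1.25 mM) stimulation; lower signal means less secretion.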
RORgamma inh: inhibitors of mouse ROR gamma transcriptional activity | P51450 | Drosophila S2 Gal4-RORgamma UAS-luciferase reporter, 20 h | Potency, µM (doses to about 53.6 µM), hits mostly inhibitors | 310,000 tested, 5.4% active; note: nearly all actives have a fitted effect of over 60% in size
Target sequence (P51450 whole entry, looked up, the tested form may be a part): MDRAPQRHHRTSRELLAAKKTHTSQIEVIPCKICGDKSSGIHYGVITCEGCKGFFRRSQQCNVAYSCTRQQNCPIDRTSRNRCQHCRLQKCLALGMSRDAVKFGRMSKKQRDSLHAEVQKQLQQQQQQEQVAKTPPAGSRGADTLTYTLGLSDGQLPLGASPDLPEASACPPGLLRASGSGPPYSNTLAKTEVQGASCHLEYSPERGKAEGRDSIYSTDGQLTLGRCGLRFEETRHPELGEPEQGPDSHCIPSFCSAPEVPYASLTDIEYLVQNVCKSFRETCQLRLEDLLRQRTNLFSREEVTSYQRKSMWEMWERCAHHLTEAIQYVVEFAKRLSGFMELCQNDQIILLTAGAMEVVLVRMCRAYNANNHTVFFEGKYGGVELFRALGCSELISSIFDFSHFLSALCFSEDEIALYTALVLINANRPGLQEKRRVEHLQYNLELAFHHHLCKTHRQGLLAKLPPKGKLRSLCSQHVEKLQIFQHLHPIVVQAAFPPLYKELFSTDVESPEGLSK
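Drosophila S2 cells stably expressing Gal4-DBD/mouse RORγ fusion under metallothionein promoter plus UAS-luciferase; compound 1 h, then 700 uM CuSO4 induction for 20 h at ambient temperature; inhibition read as reduced luminescence.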
LDHA block: inhibitors of human lactate dehydrogenase A | purified LDHA, NADH/diaphorase-resazurin fluorescence; hits give low values | activity change, % (values are at about 110 or 230 µM) | 480,000 tested, 0.15% active; in the data active = activity change below about -30%; inconclusive = mostly about -25% to -30%
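Resorufin fluorescence (ex540/em590), read at 0 and 20 min after diaphorase/resazurin addition, reports the NADH left after a 5 min room-temperature reaction of 2 nM human LDH5 with 0.06 mM NADH and 0.2 mM pyruvate.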
A number is an active result; . = inactive; ? = inconclusive; / = no result shown; [ ] = remark or other dose. Unless noted, calls come from the whole dose curve; as a rule, active = well fitted curve in the direction sought with a large enough effect; inconclusive = small, poorly fitted or top-dose-only effect, or another doubt; inactive = no such curve, though single readings can be large; an effect the other way counts as inactive or inconclusive.

SMILES | DT40 TDP1 no CPT | Gal4-VP16 FLuc | DT40 TDP1 CPT | IL-1B inflam inh | RORgamma inh | LDHA block
Cc1cc(C(=O)Nc2ccccc2SC2CCCC2)c(C)o1 | / | / | / | / | / | .
COc1cccc(-c2ccc3ncnc(NCCNC(C)=O)c3c2)c1 | ? | . | 14.6µM | / | . | /
CCOC(=O)c1c(C)sc(-c2c(-c3ccc4c(c3)OCCO4)[nH]c3c2c(=O)n(C)c(=O)n3C)c1O | 18µM | / | 18µM | / | / | .
CCOC(=O)C1=C(CN2CCN(c3ccccc3)CC2)NC(=O)NC1c1ccc(C)cc1 (stereo unspecified) | ? | / | 26µM | / | / | .
O=C(O)c1ccc(Cl)cc1I | / | / | / | / | / | .
O=C(Nc1ccccc1)c1nc[nH]c1C(=O)NCCCCCCNC(=O)c1[nH]cnc1C(=O)Nc1ccccc1 | 8.2µM | / | 7.31µM | . | / | .
COc1ccc(COC(=O)C2=C(C)NC(=O)NC2c2cccc(OC)c2OC)cc1 (stereo unspecified) | . | . | . | . | . | .
Cc1cc(NC(=O)CSc2nc(C3CC3)nc3sc4c(c23)CCC(C)C4)no1 (stereo unspecified) | 18.4µM | / | 16.4µM | . | / | .
CC12C=CC(=O)C=C1CCC1C2C(O)CC2(C)C1CCC2(O)C(=O)CO (stereo unspecified) | . | / | . | -59.8 | / | .
CCCCCc1ccc(C(=O)CCCC)c(=S)[nH]1 | ? | . | . | . | 2.51µM | .
COc1ccc(/C(C)=N/NC(=O)c2ccccc2N)cc1 | . | . | . | . | . | .
CCCOc1nc2ccccc2nc1N1CCC(C(=O)Nc2ccc(C(N)=O)cc2)CC1 | / | / | / | / | / | .
COc1ccc(-c2cc(C(F)(F)F)nc(SCC(=O)NC(C)c3ccccc3)n2)cc1 (stereo unspecified) | 14.6µM | / | ? | / | / | .
CCCNC(=O)c1cc2n(n1)CCCN(Cc1ccc(F)cc1)C2=O | . | / | . | / | / | .
CCS(=O)(=O)N(Cc1c(F)cccc1Cl)c1c(C)n(C)n(-c2ccccc2)c1=O | / | / | / | / | / | .
Cc1ccc2[nH]c(CSc3nnc(NC(=O)c4ccccc4F)s3)cc(=O)c2c1 | 10.3µM | / | 10.3µM | / | / | .
Cc1ccc(OCC(=O)N/N=C/C=C/c2ccco2)c(Br)c1 | ? | / | 18µM | . | / | .
Cn1ccnc1C1CCCCN1C(=O)c1cc(COc2ccc(F)cc2F)on1 (stereo unspecified) | 13µM | . | ? | . | . | .
CCOCCCNC(=S)NCCCNc1nc2ccc(C)cc2cc1C#N | / | .[10 µM] | / | / | 6.3µM | /
CCC(C)(C)C1CCC2(CC1)NC(=O)N(CC(=O)N(C)CC(=O)Nc1ccccc1C(F)(F)F)C2=O (stereo unspecified) | ? | . | 23µM | . | . | .
CN1CCN(c2ccc(Cl)cc2NC(=O)c2nn(-c3ccccc3)c(=O)c3ccccc23)CC1 | 9.2µM | . | ? | . | . | .
CCCCCCCC(=O)N1CCN(c2cc3c(cc2F)c(=O)c(C(=O)O)cn3CC)CC1 | ? | . | 23.1µM | . | . | .
Cc1ccc(C)c(C(=O)COC(=O)c2ccc3ccccc3n2)c1 | / | / | / | / | / | .
CCOC(=O)C1CCN(Cc2cnc(NC(=O)OC)s2)CC1 | . | . | . | . | . | .
COc1ccc(NC(=O)C2CCC(N3C(=O)C4CCCCC4C3=O)CC2)cc1 (stereo unspecified) | . | . | . | . | . | .
SMILES | DT40 TDP1 no CPT | Gal4-VP16 FLuc | DT40 TDP1 CPT | IL-1B inflam inh | RORgamma inh | LDHA block
Cc1nc(-c2cccc(NC(=O)c3ccc(-n4nccc4C)cc3)c2)cs1 | 21µM | / | ? | -84 | / | .
CCOC(=O)C(C)On1c(-c2cccc(Cl)c2)nc2ccc([N+](=O)[O-])cc21 (stereo unspecified) | 20.6µM | . | ? | . | . | .
COc1ncccc1CNC(=O)Nc1nnc(C2CC2)s1 | / | / | / | / | / | .
Cc1ccccc1NNC(=O)C(=O)NNc1ccccc1C | . | ? | . | . | . | .
Oc1ccccc1-c1nc(/C=C/c2ccccc2)nn1-c1ccccc1 | ? | . | . | ? | . | .
COc1ccccc1C(=O)N/C(=C\c1cn(S(=O)(=O)N(C)C)c2ccccc12)C(=O)N1CCN(C)CC1 | ? | / | 25.9µM | ? | / | .
O=C(OCC(=O)N1CCOCC1)c1cc(-c2ccc(Cl)s2)nc2ccccc12 | / | / | / | / | / | .
COCCn1c(=O)c2c(nc(-n3nc(C)c(C)c3C)n2Cc2ccccc2F)n(C)c1=O | / | / | / | / | / | .
COc1ccccc1C1=NS(=O)(=O)N(C)C(C(=O)Nc2ccn(Cc3ccc(C)cc3)n2)=C1 | / | / | / | / | / | .
CSc1ccccc1NC(=O)C1(C)CCN1C(=O)Cc1ccc(Cl)cc1Cl (stereo unspecified) | ? | / | ? | . | / | .
CSCc1cc(N(C)C)nc(SCc2ccc(Cl)c(Cl)c2)n1 | ? | ? | ? | . | 11.2µM | .
Cc1nc(N2CCN(CCO)CC2)c(C#N)c2c1CCCC2 | / | / | / | / | / | .
CC(C)C(=O)Nc1ccc(Br)c(Cl)c1 | / | / | / | / | / | .
c1ccc(Nc2nc3ccccc3o2)cc1 | . | ? | . | . | ? | .
O=C(Nc1cccc(F)c1)C1CCCN(C(=O)c2ccc(Cl)cc2)C1 (stereo unspecified) | 18µM | / | 21µM | . | / | .
Cc1[nH]nc2c1C1(CCN(C(=O)c3ccccc3)CC1)C(C#N)=C(N)O2 | . | . | . | . | . | .
O=C(Nc1ccc2c(c1)OCCO2)C1CCCN(S(=O)(=O)c2cccs2)C1 (stereo unspecified) | ? | . | 13µM | . | . | .
N#C/C(=C/c1ccc(Br)s1)C(=O)NCCc1c[nH]c2ccccc12 | 21µM | . | 23µM | ? | .[10 µM] | .
CCOC(=O)C1CN(S(=O)(=O)c2ccc(OC)cc2)c2cc(CC(=O)OC)ccc2O1 (stereo unspecified) | . | . | ? | . | . | .
O=c1cc[nH]c2ccc(Cl)cc12 | . | . | . | . | . | .
CCC1=NN(C(=O)c2ccc(Br)cc2)C(O)(c2ccc(C)cc2)C1 (stereo unspecified) | 5.2µM | 11µM | 5.2µM | . | 13µM | .
COc1cc(NC(=O)CN2CCC(Cc3ccccc3)CC2)c(C)cc1[N+](=O)[O-] | 8.2µM | ? | 7.3µM | . | . | .
CC(C)COC(=O)Nc1nnc(Cc2ccccc2)s1 | 9.2µM | . | ? | . | . | .
Fc1ccc(CCn2c(Cn3c(-c4cnccn4)nc4ccccc43)nc3ccccc32)cc1 | . | / | . | . | / | .
Oc1ccccc1-n1cccc1 | / | / | / | / | / | .
SMILES | DT40 TDP1 no CPT | Gal4-VP16 FLuc | DT40 TDP1 CPT | IL-1B inflam inh | RORgamma inh | LDHA block
Cc1ccc(S(=O)(=O)C(CNC(=O)c2c(F)cccc2F)c2ccco2)cc1 (stereo unspecified) | 23.1µM | / | ? | / | / | .
OCC1(CCOc2ccccc2)CCN(Cc2ccncc2)CC1 | ? | . | . | . | . | .
CNc1nc(NCc2ccccc2)c2ccccc2n1 | 4.61µM | . | 13µM | / | . | .
C=CCn1c(SCC(=O)Nc2cc(C)on2)nc2sc(C)c(C)c2c1=O | 6.51µM | . | ? | . | . | .
CCOC(=O)C1=NN(c2ccccc2)C(=O)/C1=C\c1ccc(N(C)C)cc1 | ? | .[0.365 µM] | . | . | ? | .
O=C(Nc1cc(=O)[nH]c2nc(Cc3ccccc3)nn12)c1ccc(Cl)cc1Cl | / | / | / | / | / | .
O=C(CN(Cc1ccc(F)cc1)S(=O)(=O)c1ccccc1)N1CCCCC1 | 16µM | . | ? | . | . | .
